Sfp PPTase inh – qHTS Assay for Inhibitors of Bacillus subtilis Sfp phosphopantetheinyl transferase (PPTase). 4'-phosphopantetheinyl transferase ffp (Bacillus subtilis), Q9F4F7. Biochemical Sfp PPTase activity, qHTS. Potency, µM, for inactives: largest response in the series, negative = inhibition, most hits filed as inhibitors. hit rate 3.5% among 310,000. AID 1490, 2009;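 note: the enzyme is Sfp with the accession as filed and its product quenches rhodamine fluorescence; 0% = enzyme reaction without inhibitor and -100% = no enzyme wells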
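Compounds were incubated with enzyme (final 15 nM) for 15 min at room temperature before substrate addition started the reaction. Fluorescence at 525 nm excitation, 598 nm emission was recorded immediately and after 30 minutes.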
G9a inh – qHTS Assay for Inhibitors of Histone Lysine Methyltransferase G9a | Histone-lysine N-methyltransferase EHMT2 (Homo sapiens), Q96KQ7 | G9a H3K9 monomethylation, AlphaScreen, 2 h | Potency, µM (top dose mostly 102 µM), inactives show at the top dose activity, negative = inhibition, most hits filed as inhibitors | hit rate 8.8% among 350,000; note: % is set by controls: 0 for no effect and ±100 for the full control effect; nearly all actives have a fitted effect of over 75% in size
Target sequence (Q96KQ7 913-1193 limits assumed): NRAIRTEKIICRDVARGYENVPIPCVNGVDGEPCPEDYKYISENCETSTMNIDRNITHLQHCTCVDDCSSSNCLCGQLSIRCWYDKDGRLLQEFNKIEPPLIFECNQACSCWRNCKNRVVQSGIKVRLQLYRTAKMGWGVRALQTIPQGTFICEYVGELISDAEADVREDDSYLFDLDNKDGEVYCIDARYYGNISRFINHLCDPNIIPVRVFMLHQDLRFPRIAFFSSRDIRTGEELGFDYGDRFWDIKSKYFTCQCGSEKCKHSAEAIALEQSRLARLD
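AlphaScreen detection with an anti-monomethyl H3K9 antibody quantified product after a 2 h room-temperature reaction containing 500 nM biotinylated H3K9 peptide, 20 µM SAM and 20 nM enzyme, which had been preincubated 15 min with compound.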
JMJD2A Tudor – qHTS Assay for Inhibitors of JMJD2A-Tudor Domain; Lysine-specific demethylase 4A (Homo sapiens), O75164; AlphaScreen JMJD2A-Tudor / H3K4me3 peptide binding; Potency, µM (series often up to 114 µM), for the others: top-dose activity change, negative = inhibition, most hits filed as inhibitors; hit rate 4.4% among 390,000; AID 504339, 2011; note: % is set by controls: 0 for no effect and ±100 for the full control effect; nearly all actives have a fitted effect of over 50% in size
HP1b chromo inh – HTS for Inhibitors of HP1-beta Chromodomain Interactions with Methylated Histone Tails; AlphaScreen HP1-beta / biotin-H3K9me3 peptide binding; Potency, µM (doses to about 114 µM), inactives show top-dose activity change, negative = inhibition, most hits filed as inhibitors; hit rate 0.56% among 390,000; AID 540317, 2011; note: nearly all actives have a fitted effect of over 70% in size
Target sequence (P83916 whole entry, looked up): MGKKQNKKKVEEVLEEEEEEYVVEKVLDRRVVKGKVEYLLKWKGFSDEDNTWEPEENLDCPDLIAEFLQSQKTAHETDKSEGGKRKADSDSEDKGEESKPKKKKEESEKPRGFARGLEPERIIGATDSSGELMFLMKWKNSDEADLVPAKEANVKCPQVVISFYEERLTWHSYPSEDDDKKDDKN
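AlphaScreen: HP1-beta (50 nM) preformed 30 min with biotin-H3(1-18)K9me3 peptide (50 nM) in PBS pH 7.4, 0.01% Tween-20. Compound added for 30 min at RT, then streptavidin donor/nickel chelate acceptor beads (10 ug/mL) for 30 min.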
BAZ2B inh – qHTS Assay for Inhibitors of BAZ2B; Bromodomain adjacent to zinc finger domain protein 2B (Homo sapiens), Q9UIF8; AlphaScreen BAZ2B-H3K14Ac peptide displacement; Potency, µM (doses to about 114 µM), inactives show top-dose activity change, negative = inhibition, usual class: inhibitors; hit rate 4.4% among 360,000; AID 504333, 2011; note: % is set by controls: 0 for no effect and ±100 for the full control effect; nearly all actives have a fitted effect of over 60% in size
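BAZ2B 50 nM plus b-H3(5-23)K14Ac 50 nM, PBS pH 7.4/0.01% Tween-20, 30 min RT; compound added (max 110 uM), 30 min RT; streptavidin donor/Ni-chelate acceptor beads 10 ug/mL final, 20 min dark; AlphaScreen read.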
PLK1 PBD block – qHTS for Inhibitors of PLK1-PDB (polo-like kinase 1 - polo-box domain): Primary Screen. Plk1 PBD binding of FITC phosphopeptide, fluorescence polarization. Potency, µM, inactives show max response, negative = inhibition, usual class: inhibitors. hit rate 2.8% among 360,000. AID 720504, 2013; note: series mostly up to about 57 µM; % is set by controls: 0 for no effect and ±100 for the full control effect; nearly all actives have a fitted effect of over 65% in size
An asterisk follows results filed as active; ? = inconclusive; / = no result shown; [ ] = another dose, or the depositor's remark. An excerpt weighted towards active compounds, which were near 12% of everything screened. Calls come from the whole dose curve; as a rule, active = well fitted curve in the direction sought with a large enough effect; inconclusive = small, poorly fitted or top-dose-only effect, or another doubt; inactive = no such curve, though single readings can be large; an effect the other way counts as inactive or inconclusive. Potency is the fitted concentration of half-maximal effect.

SMILES	Sfp PPTase inh	G9a inh	JMJD2A Tudor	HP1b chromo inh	BAZ2B inh	PLK1 PBD block
C=CCc1c(C)nc2c(C)cccc2c1SC(=N)N	56µM*	/	18%	65%	-2%	-2%
Clc1ccc2c(c1)c1cc(Cl)ccc1n2CN1CCOCC1	-18%	15%[59 µM]	15%[57.1 µM]	69%	64%	3%
CCCC(=O)NNC(=O)CC(=O)Nc1ccccc1C(=O)O	22%	50µM*	-13%	4%[57 µM]	-21%	2%
C=CCn1c(SCC(C)=O)nc2scc(-c3ccc(C)o3)c2c1=O	50µM*	45µM*	?	20%	6%	-3%
COc1ccc(-c2cn3nc(N4CCCC(C(=O)Nc5ccccc5F)C4)sc3n2)cc1 (stereo not given)	/	?	-14%	-5%	-18%	/
COC(=O)c1ccc2c(c1)NC(=O)CS2	-12%	40µM*	-11%	-4%	-20%	21µM*
CCOc1ccc2nc(Cl)c(C3CC(c4ccc(C)cc4)=NN3C(=O)CCC(=O)O)cc2c1 (stereo not given)	/	3%[59 µM]	79µM*	-12%	?	/
COc1ccc2c(c1)c(=O)oc1cc(O)ccc12	0%	0%[12.7 µM]	-8%	20%	1%	-9%
Nc1c(-c2ccccc2)c(CSc2nc3ccccc3[nH]2)nn1-c1ccc(C(=O)O)cc1	25%	?	22µM*	?	10%	15µM*
COc1ccc(NC2=NCCC(=O)N2Cc2cccs2)cc1	?	45µM*	-26%	45%	?	-21%
O=c1ccc(C(F)(F)F)cn1Cc1cc(=O)n2cc(Br)ccc2n1	13%	4.5µM*	-30%	17%	79µM*	-7%
CCCOc1ccc(-c2c(C(=O)N/N=C/c3cccs3)nnn2-c2nonc2N)cc1	11%	12%	-1%	51%	-3%	2%
COc1ccc(C2C(C(=O)c3ccccc3)=C(C)Nc3nc4ccccc4n32)c(OC)c1 (stereo not given)	15%	23%	-16%	47%	3%	6%
COC(=O)c1c(NC(=O)c2ccccc2)sc(C(N)=O)c1C	11%	1%	17%	25%	-5%	5%
O=C(CCCn1c(=O)c2sccc2n(Cc2c(F)cccc2Cl)c1=O)NCc1ccccc1	/	39%[59 µM]	1%	55%	39%	/
CCn1c(SCC(=O)N(C)c2c(N)n(Cc3ccccc3)c(=O)[nH]c2=O)nnc1-c1cccs1	/	/	/	/	/	3%
Cc1coc2c1c(C)cc1oc(=O)c(CC(=O)N[C@@H](CC(C)C)C(=O)O)c(C)c12	2%	50µM*	-29%	18%	2%	-14%
CCOc1ccc2nc(N(CCN(C)C)C(=O)c3ccc4c(c3)CCCC4)sc2c1	50µM*	40µM*	35µM*	-15%	?	-15%
CCC(=O)Nc1ccc(OCc2nc3ccccc3s2)cc1	45µM*	10µM*	-31%	-26%	/	17µM*
CCN1C(=O)C(=O)c2cc(C)ccc21	/	/	-22%	19%	/	-10%
O=C(CS(=O)(=O)c1ccccc1)Nc1nnc(C(F)(F)F)s1	8%	?	7%	24%	1%	-5%
CCOC(=O)c1ccc(-n2c(CCC(=O)O)ccc2-c2cccs2)cc1	25µM*	22µM*	?	?	?	19µM*
CC(=O)c1cccc(OC(=O)Oc2cccc(C(C)=O)c2)c1	/	/	-11%	52%	/	-21%
Cc1cccc(OCC(=O)Nc2ncn[nH]2)c1C	0%	-48%[59 µM]	-26%	32%	50µM*	-11%
CC(C)n1c(=S)[nH]c2scc(-c3cccs3)c2c1=O	40µM*	28µM*	?	-15%	50µM*	27µM*
SMILES	Sfp PPTase inh	G9a inh	JMJD2A Tudor	HP1b chromo inh	BAZ2B inh	PLK1 PBD block
CCc1ccc(N2CC(C)Cn3c2nc2c3c(=O)[nH]c(=O)n2C)cc1 (stereo not given)	-3%	10%[0.501 µM]	-28%	10%[57 µM]	-15%	?
NC(=O)NC(=O)CC1S/C(=N/N=C/c2ccccc2)NC1=O (stereo not given)	23%	-26%	-9%	38%	-23%	-11%
CCOc1ccccc1N1CCN(c2nc3ccccc3nc2C(C#N)C(=O)OC)CC1 (stereo not given)	-1%	/	-14%	7%	-38%	-1%
COc1ccc(S(=O)(=O)NCc2ccc(F)cc2)cc1OC	16%	4%	-4%	37%	-19%	4%
CC(C(=O)NCCC1=CCCCC1)c1ccc([N+](=O)[O-])cc1 (stereo not given)	3%	?	-6%	31%	-3%	?
COc1ccc(C(CNC(=O)C(CCSC)NC(=O)c2ccccc2OC)N2CCCCC2)cc1 (stereo not given)	7%	32µM*	-22%	5%	-26%	7%
COCc1nnc(NC(=O)c2ccccc2Oc2ccccc2)s1	5%	?	-1%	30%	-9%	-6%
Cc1ccc(C(C)C)cc1OCCCCN1CCCC1	?	10µM*	18µM*	?	50µM*	-1%
CN1CCN(C(=O)c2ccc(C(F)(F)F)cc2)CC1	6%	?	0%	42%	?	-3%
Cc1cccc(N2CCN(C(=O)CN3CCOc4ccccc43)CC2C)c1 (stereo not given)	9%	50µM*	?	-15%	?	-10%
O=[N+]([O-])c1cc(/C=N\Nc2nccs2)ccc1O	14µM*	-6%[2.33 µM]	/	/	4µM*	/
Nc1cc(N)nc(SCC(=O)NCc2ccc3c(c2)OCO3)n1	/	/	-22%	-1%	/	6µM*
CC1(c2ccc(Cl)cc2)CC(C)(C)N(C(=O)c2cccc(F)c2)c2ccccc21 (stereo not given)	/	20%[59 µM]	0%	69%	-5%	/
Cc1ccc(NC(=O)CSc2nc(=O)n(CCN3CCOCC3)c3c2CCC3)c(C)c1	/	?	3%	14%	-2%	/
COc1ccccc1C(=O)NC(=O)COC(=O)CCS(=O)(=O)c1ccc(C)cc1	/	4%	0%	27%	8%	-1%

Screening results from PubChem BioAssay.
